Test results published in PubChem BioAssay (Tox21).
Inconclusive results are not listed. Activity calls are given as the source filed them. Unless noted, calls come from the whole dose curve; as a rule, active = well fitted curve in the direction sought with a large enough effect in the repeat runs; inconclusive = weak or mixed curves; inactive = no such curve, though single readings can be large; an effect the other way counts as inactive or inconclusive.

Legend:
[1] = qHTS assay to identify small molecule antagonists of the estrogen receptor alpha (ER-alpha) signaling pathway using the BG1 cell line in the presence of 0.1 nM 17-beta-estradiol - cell viability counter screen (AID 1259241); note: nearly all actives have a fitted effect of over 40% in size
Procedure, shortened: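 VM7Luc4E2 cells (endogenous full-length ER-alpha, 4xERE-luciferase), cultured 5 days in charcoal-stripped serum, exposed to compounds with 0.1 nM 17beta-estradiol (final) for 22 hr at 37C. Viability read in same wells as live-cell protease fluorescence after 30 min.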

[2] = qHTS assay to identify small molecule antagonists of the androgen receptor (AR) signaling pathway using the MDA cell line in the presence of 0.5 nM R1881 - cell viability counter screen (AID 1259242); note: nearly all actives have a fitted effect of over 45% in size
Procedure, shortened: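 Cytotoxicity toward MDA-kb2 cells is measured by CellTiter-Fluor live-cell protease fluorescence after 16 hr compound exposure at 37C in the presence of 0.5 nM R1881 stimulator.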

[3] = target: Estrogen receptor (Homo sapiens) (UniProt P03372); experiment: qHTS assay to identify small molecule antagonists of the estrogen receptor alpha (ER-alpha) signaling pathway using the BG1 cell line in the presence of 0.1 nM 17-beta-estradiol (AID 1259244); note: nearly all actives have a fitted effect of over 50% in size
Procedure, shortened: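 After 5 days in hormone-depleted medium (charcoal-stripped serum, no phenol red), VM7Luc4E2 cells were seeded, incubated 24 h, then co-treated with compound and 0.1 nM (final) estradiol for 22 h before luminescence detection.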

[4] = qHTS assay to identify small molecule HDAC inhibitors (AID 1259364); note: top concentration of the series differs between compounds; nearly all actives have a fitted effect of over 45% in size
Procedure, shortened: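 Homogeneous cell-based luminescent assay of endogenous class I/II HDAC activity; HCT-116 cells, 2 h compound exposure, 30 min HDAC-Glo development at RT.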

[5] = qHTS assay to identify small molecule agonists of the sonic hedgehog signaling (Shh) pathway - cell viability counter screen (AID 1259366); note: nearly all actives have a fitted effect of over 50% in size
Procedure, shortened: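 NIH/3T3-derived Gli1-Luc reporter cells, 2,000 per well, received compound after 4 h and were treated about 23 h at 37C. Viability measured in the same wells by CellTiter-Fluor fluorescence after 1 h.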

[6] = qHTS assay to identify small molecule antagonists of the sonic hedgehog signaling (Shh) pathway - cell viability counter screen (AID 1259367); note: nearly all actives have a fitted effect of over 55% in size
Procedure, shortened: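 After a 4 hr settling period, 3T3 Gli1-Luc cells were treated with DMSO-dissolved chemicals and conditioned medium, kept 24 hr at 37C in 5% CO2, and assayed for viability by CellTiter-Fluor fluorescence following 1 hr reagent incubation.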

[7] = qHTS assay to identify small molecule agonists of the sonic hedgehog signaling (Shh) pathway (AID 1259368; calls by dose curve;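 note: NIH/3T3-derived 3T3Gli1-Luc cells carrying a stable Gli1-driven firefly luciferase reporter; series mostly up to about 92 µM; nearly all actives have a fitted effect of over 15% in size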)
Procedure, shortened: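 Steps: seed 3T3 Gli1-Luc cells, incubate 4 hr at 37 C, pin-transfer compounds in DMSO alongside a positive control, incubate 24 hr, add luciferase detection reagent, wait 30 min at room temperature, read luminescence.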

[8] = qHTS assay to identify small molecule HDAC inhibitors - cell viability counter screen (AID 1259365); note: series mostly up to about 92 µM; nearly all actives have a fitted effect of over 50% in size
Procedure, shortened: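 Wild-type HCT-116 cells, 1,500/well, cultured overnight, then compound-treated 2 h at 37 C. Viability measured as ATP luminescence with CellTiter-Glo after 30 min at room temperature.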

[9] = qHTS assay to identify small molecule phospholipidosis (PLD) inducers (AID 1259344; active = well fitted curve in the direction sought with a large enough effect; an effect the other way counts as inactive or inconclusive)
Procedure, shortened: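 HepG2 cells grown on collagen I take up LipidTOX Red while exposed to compound for 24 h; after fixation they are imaged at 20x and pit metrics are extracted.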
% is set by controls: 0 for no effect and ±100 for the full control effect.

Sequence of Estrogen receptor (Homo sapiens) (P03372 whole entry, looked up): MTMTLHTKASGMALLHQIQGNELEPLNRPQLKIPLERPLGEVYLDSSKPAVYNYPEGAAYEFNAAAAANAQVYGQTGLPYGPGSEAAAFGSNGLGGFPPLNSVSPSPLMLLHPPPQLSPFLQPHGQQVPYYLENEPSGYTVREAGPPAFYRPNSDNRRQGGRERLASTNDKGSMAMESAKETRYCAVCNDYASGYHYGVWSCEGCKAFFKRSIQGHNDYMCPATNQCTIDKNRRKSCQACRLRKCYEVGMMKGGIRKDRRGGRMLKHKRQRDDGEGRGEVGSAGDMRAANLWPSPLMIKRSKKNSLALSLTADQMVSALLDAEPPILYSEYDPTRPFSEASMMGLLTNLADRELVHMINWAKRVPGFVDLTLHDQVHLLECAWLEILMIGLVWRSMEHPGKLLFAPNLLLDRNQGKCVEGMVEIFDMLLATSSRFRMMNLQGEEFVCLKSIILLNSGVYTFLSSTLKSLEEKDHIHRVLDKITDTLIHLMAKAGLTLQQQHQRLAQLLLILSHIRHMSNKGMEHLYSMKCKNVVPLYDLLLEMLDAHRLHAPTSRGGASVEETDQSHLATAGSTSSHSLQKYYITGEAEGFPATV

CC(CO)(CO)[N+](=O)[O-]
inactive: outcome [1] | outcome [2] | outcome [3] | Potency [4] | Potency [5] | Potency [6] | outcome [7]

CC(C)(C)OC(=O)c1cccc(N)c1
inactive: outcome [1] | outcome [2] | outcome [3] | Potency [4] | outcome [8] | Potency [5] | Potency [6] | outcome [7]

C[C@H]1[C@H](NC(=O)/C(=N/OC(C)(C)C(=O)O)c2csc(N)n2)C(=O)N1S(=O)(=O)O (stereo in doubt)
inactive: outcome [1] | outcome [2] | outcome [9] | Potency [4] | outcome [8] | Potency [5] | Potency [6] | outcome [7]

CC1OC1C1CCC2(C)OC2C1 (stereo not drawn)
inactive: outcome [1] | outcome [2] | outcome [3] | Potency [4] | outcome [8] | Potency [5] | Potency [6] | outcome [7]

C=CC(=O)OCCCl
inactive: outcome [1] | outcome [2] | outcome [3] | Potency [4] | outcome [8] | Potency [5] | Potency [6] | outcome [7]

CCN[C@@H]1C[C@H](N)[C@@H](OC2OC(CN)=CCC2N)[C@H](O)[C@H]1O[C@H]1OC[C@](C)(O)[C@H](NC)[C@H]1O (stereo partly drawn)
inactive: activity change, negative = cytotoxicity [1] 0.862% [at 0.349 µM] | viability change, negative = cytotoxic [2] 0.329% [at 0.349 µM] | outcome [9] | activity change, negative = inhibition [4] 3.34% [at 0.349 µM] | activity change, negative = cytotoxicity [8] 1.54% [at 0.349 µM] | viability change, negative = cytotoxic [5] -1.56% [at 0.349 µM] | viability change, negative = cytotoxic [6] 0.171% [at 0.349 µM] | activity change [7] 0.0974% [at 0.349 µM]

COC(=O)C1=C(C)NC(C)=C(C(=O)OC(C)C)C1c1cccc2nonc12 (stereo not drawn)
inactive: outcome [1] | outcome [2] | outcome [9] | Potency [4] | outcome [8] | outcome [7]

CN(C)[C@@H]1C(=O)C(C(=O)NCN2CCCC2)=C(O)[C@@]2(O)C(=O)C3=C(O)c4c(O)cccc4[C@@](C)(O)C3C[C@@H]12 (stereo partly drawn)
inactive: outcome [1] | outcome [2] | outcome [9] | Potency [4] | Potency [5] | Potency [6] | outcome [7]

CCCCc1nc(Cl)c(CO)n1Cc1ccc(-c2ccccc2-c2nn[nH]n2)cc1
inactive: outcome [1] | outcome [2] | outcome [9] | Potency [4] | outcome [8] | Potency [5] | Potency [6] | outcome [7]

Cc1c(N)c(=O)n(-c2ccccc2)n1C
inactive: outcome [1] | outcome [2] | outcome [9] | Potency [4] | outcome [8] | Potency [5] | Potency [6] | outcome [7]

CC(C)CC(C)(N)C#N (stereo not drawn)
inactive: outcome [1] | outcome [2] | Potency [4] | outcome [8] | Potency [5] | Potency [6] | outcome [7]

COc1cc(-c2ccc(=O)[nH]n2)ccc1OC(F)F
inactive: outcome [1] | outcome [2] | outcome [9] | Potency [4] | outcome [8] | Potency [5] | Potency [6] | outcome [7]

COc1ccccc1OCC1CNC(=O)O1 (stereo not drawn)
inactive: outcome [1] | outcome [2] | PLD induction [9] 3.13% [at 7.66 µM] | Potency [4] | outcome [8] | Potency [5] | Potency [6] | outcome [7]

NC(=O)N[C@@H](CCC(=O)O)C(=O)O
inactive: outcome [1] | outcome [2] | outcome [9] | Potency [4] | outcome [8] | Potency [5] | Potency [6] | outcome [7]

CC1=C(C/C=C(\C)CCC[C@H](C)CCC[C@H](C)CCCC(C)C)C(=O)c2ccccc2C1=O
inactive: outcome [1] | outcome [2] | outcome [9] | Potency [4] | outcome [8] | Potency [5] | Potency [6] | outcome [7]

O=[N+]([O-])c1ccc(/C=N\O)o1
inactive: outcome [1] | outcome [2] | outcome [9] | Potency [4] | outcome [8] | Potency [5] | Potency [6] | outcome [7]

COc1cc(C(=O)NCc2ccc(OCCN(C)C)cc2)cc(OC)c1OC
inactive: outcome [1] | outcome [2] | outcome [9] | Potency [4] | outcome [8] | Potency [5] | Potency [6] | outcome [7]

O=CN(CCO)CCO
inactive: outcome [1] | outcome [2] | Potency [4] | outcome [8] | Potency [5] | Potency [6] | outcome [7]

c1ccc2sc(SN3CCOCC3)nc2c1
inactive: outcome [1] | outcome [2] | outcome [9] | outcome [8] | Potency [5] | Potency [6] | outcome [7]

COc1c(N2CCNC(C)C2)c(F)cc2c(=O)c(C(=O)O)cn(C3CC3)c12 (stereo not drawn)
inactive: outcome [1] | outcome [2] | outcome [9] | Potency [4] | outcome [8] | Potency [5] | Potency [6] | outcome [7]

COc1cc(C)nc(-n2nc(C)cc2OC)n1
inactive: outcome [1] | outcome [2] | outcome [9] | Potency [4] | outcome [8] | Potency [5] | Potency [6] | outcome [7]

Nc1ccn([C@@H]2O[C@H](CO)[C@@H](O)C2O)c(=O)n1 (stereo partly drawn)
inactive: outcome [1] | outcome [2] | outcome [9] | Potency [4] | outcome [8] | Potency [5] | Potency [6] | outcome [7]

CCCc1nn(C)c2c(=O)[nH]c(-c3cc(S(=O)(=O)N4CCN(C)CC4)ccc3OCC)nc12
inactive: outcome [1] | outcome [2] | outcome [9] | Potency [4] | outcome [8] | Potency [5] | Potency [6] | outcome [7]

NCCCC[C@H](N[C@@H](CCc1ccccc1)C(=O)O)C(=O)N1CCC[C@H]1C(=O)O
inactive: outcome [1] | outcome [2] | outcome [9] | Potency [4] | outcome [8] | Potency [5] | Potency [6] | outcome [7]

CC[N+](C)(CC)CCOC(=O)C1c2ccccc2Oc2ccccc21
inactive: outcome [1] | outcome [2] | outcome [9] | Potency [4] | outcome [8] | Potency [5] | Potency [6] | outcome [7]
